Measured values published in PubChem BioAssay AID372 (MTDP, 2006).
The campaign covered roughly 100,000 compounds. About 770 (0.77%) were called active. No stated cut-off is given here; in the data, active means inhibition above about 50%; inactive means the rest. This excerpt belongs to a sample that is enriched for actives.

molecular target: Gag-Pol polyprotein (Human immunodeficiency virus type 1 group M subtype B (isolate HXB2)) (UniProt P04585); experiment: RNase H inhibition, HIV 1 Gag Pol polyprotein, FRET biochemical assay, screening (AID 372); conditions: HIV-1 RT RNase H, FRET RNA/DNA substrate fluorescence; at 10 µM; active compounds read high

| Compound | inhibition |
| --- | --- |
| COC(=O)c1c(N)sc(C(=O)Nc2ccc(C)cc2)c1C | 0% (inactive) |
| COc1ccc(CCN(C)C2CC(=O)N(c3ccc(F)cc3)C2=O)cc1OC (stereo not drawn) | 0% (inactive) |
| O=C(Nc1nnc(CSCc2ccccc2F)s1)Nc1ccc(Cl)cc1Cl | 53% (active) |
| Cc1ccccc1Nc1ncc(-c2ccc3ccccc3c2)s1 | 22% (inactive) |
| O=C1OC(c2ccccc2)=C/C1=C\c1c(Cl)cccc1Cl | 50% (active) |
| CCN(CC)c1ccc(/C=C2\C(=O)N(c3nc(-c4ccc(Cl)cc4)cs3)N=C2c2ccccc2)cc1 | 8% (inactive) |
| CCOC(=O)c1c(C)oc2c1C(=O)C(=O)C(Br)=C2 | 2% (inactive) |
| CCc1nn(-c2ccccc2)c2nc(-c3ccccc3C)c3cc(OC)c(OC)cc3c12 | 13% (inactive) |
| CCOc1cccc(N2C(=O)/C(=C/c3ccc(I)o3)C(=O)NC2=S)c1 | 39% (inactive) |
| O=S(=O)(Oc1ccc2ccccc2c1)c1cc(Cl)c(Cl)cc1Cl | 58% (active) |
| Cc1c(NC(=S)NC(=O)/C=C/c2ccccc2)cccc1-c1nc2ccccc2o1 | 36% (inactive) |
| CC1(C)C(c2ccccc2)=[N+]([O-])C2(CCCCC/C2=N\NC(N)=O)N1O (stereo not drawn) | 0% (inactive) |
| CN(C)c1ccc(/C=C(\C#N)c2nc(-c3ccc4c(c3)OCO4)cs2)cc1 | 16% (inactive) |
| Oc1c(Br)cc(/C=N/Nc2nnc3c(n2)[nH]c2ccccc23)c(O)c1Br | 12% (inactive) |
| Cc1ccc(N=C2NC(=O)/C(=C/c3ccc(-c4ccc(Cl)c([N+](=O)[O-])c4)o3)S2)cc1Cl | 31% (inactive) |
| COc1ccc(OCC(=O)Nc2cc(-c3nc4ccccc4s3)ccc2C)cc1 | 2% (inactive) |
| CCN1C(=O)/C(=C/c2ccc(C)o2)C(=O)NC1=S | 21% (inactive) |
| Cc1ccc(C)n1-c1ccc(C(=O)O)cc1O | 8% (inactive) |
| O=C(NCCc1ccccc1)/C(=C/c1ccco1)c1ccccc1 | 2% (inactive) |
| O=C(Nc1nnc(Cc2ccc(Cl)cc2Cl)s1)Nc1ccc(Cl)cc1Cl | 66% (active) |

| Compound | inhibition |
| --- | --- |
| CCOc1cccc(NC(=O)/C(C#N)=C\c2ccc(-c3cccc([N+](=O)[O-])c3)o2)c1 | 10% (inactive) |
| COc1ccc(CC(=O)Nc2ccc(Br)c(C)c2)cc1OC | 12% (inactive) |
| Cc1ccccc1CNS(=O)(=O)c1cccs1 | 0% (inactive) |
| Cc1ccc(-c2nc(N/N=C/c3ccccc3Cl)c3ccccc3n2)cc1 | 58% (active) |
| Cc1cc2nc(-c3ccc(NC(=O)/C=C/c4ccco4)cc3)oc2cc1C | 57% (active) |
| Cc1cc(C)c2nc3s/c(=C\c4cccc([N+](=O)[O-])c4)c(=O)n3c2c1 | 10% (inactive) |
| N#C/C(=C\c1cccc([N+](=O)[O-])c1)c1nc(-c2cccc([N+](=O)[O-])c2)cs1 | 6% (inactive) |
| CCCOc1ccccc1/C=C1/SC(N2CCN(c3ccc(Cl)cc3)CC2)=NC1=O | 12% (inactive) |
| CCOc1ccc(CN2CCN(C(=O)c3cccs3)CC2)cc1 | 5% (inactive) |
| COc1cc(CN2CCN(C3CCCC(C)C3)CC2)cc(OC)c1OC (stereo not drawn) | 7% (inactive) |
| COC(=O)c1cccc(NC(=O)CC(=O)c2ccccc2)c1 | 0% (inactive) |
| NC1=NC(=O)/C(=C/c2ccc(OS(=O)(=O)c3ccc4ccccc4c3)cc2)S1 | 20% (inactive) |
| COC(=O)C1=C(C)NC(=O)/C1=C\c1ccccc1 | 8% (inactive) |
| COc1ccc(Cl)cc1S(=O)(=O)Oc1ccc(OCc2ccccc2)cc1 | 53% (active) |
| O=[N+]([O-])c1ccc(C2Nc3ccc(I)cc3C3C=CCC32)cc1 (stereo not drawn) | 25% (inactive) |
| COc1cc(C(=O)Nc2ccc(NC(=O)c3ccccc3)cc2)cc(OC)c1OC | 10% (inactive) |
| O=C1NC(=S)NC(=O)C1=Cc1cc(Br)ccc1OCc1cccc2ccccc12 | 32% (inactive) |
| CCC(C)c1ccc(NC(=O)Cc2ccc(Cl)cc2)cc1 (stereo not drawn) | 10% (inactive) |
| Cc1ccc(N2C(=O)c3ccc(-c4nc5ccccc5c(=O)o4)cc3C2=O)c(C)c1 | 5% (inactive) |
| Cc1ccc(C(=O)Oc2ccccc2C(=S)N2CCOCC2)cc1 | 0% (inactive) |

| Compound | inhibition |
| --- | --- |
| O=C(NNC(=O)c1cccc(C(=O)NNC(=O)c2ccc(Br)cc2)c1)c1ccc(Br)cc1 | 53% (active) |
| CCOC(=O)C1=C(C)N=c2s/c(=C\c3ccc(-c4ccc(Cl)cc4Cl)o3)c(=O)n2C1c1ccc(OC)cc1 (stereo not drawn) | 12% (inactive) |
| COC(=O)CSc1nc(N)c(C#N)c(-c2ccc(O)cc2)c1C#N | 2% (inactive) |
| Cc1ccc(C(=O)Nc2ccc3oc(-c4ccc(F)cc4Cl)nc3c2)cc1[N+](=O)[O-] | 0% (inactive) |
| CCOC(=O)c1ccc(-c2ccc(/C=C3/C(=O)NC(=O)N(Cc4ccco4)C3=O)o2)cc1 | 34% (inactive) |
| Cc1ccc(-c2c3c([nH]c(=S)c2C#N)CCCC3)o1 | 8% (inactive) |
| CCOc1ccccc1C=Nn1c(-c2ccc(Cl)cc2Cl)n[nH]c1=S | 15% (inactive) |
| CCOC(=O)C(=CNc1ccc(F)c(F)c1F)C(=O)OCC | 10% (inactive) |
| O=C(NC(=S)Nc1cc([N+](=O)[O-])ccc1Cl)c1cccc2ccccc12 | 51% (active) |
| CCOc1cc(C(=O)Nc2ccc3c(c2)C(=O)c2ccccc2C3=O)cc(OCC)c1OCC | 0% (inactive) |
| O=C1NC(=S)N/C1=C/c1ccc(-c2cc([N+](=O)[O-])ccc2Cl)o1 | 50% (active) |
| Cc1cccc(C)c1OCCOc1ccccc1/C=C1\SC(=S)N(C)C1=O | 13% (inactive) |
| COc1cc(/C=C(\C#N)C(N)=S)ccc1OCc1ccccc1 | 10% (inactive) |
| CC(=O)C(=Nc1ccc(C)cc1C)NNc1ccc(Cl)c(C(N)=O)c1 | 11% (inactive) |
| Cc1ccnc(NC(=O)c2ccc(OCC(C)C)cc2)c1 | 0% (inactive) |
| COc1ccc(CCN2C(=O)/C(=C\c3cccc4ccccc34)SC2=S)cc1OC | 9% (inactive) |
| O=C1/C(=C/c2ccc(O)c([N+](=O)[O-])c2)SC(=S)N1Cc1ccccc1 | 23% (inactive) |
| O=C(COc1ccc([N+](=O)[O-])cc1)Nc1ccc2oc(-c3ccccc3Cl)nc2c1 | 53% (active) |
